Test results as given in PubChem BioAssay AID1159580 (chemical genetic matrix, 2015).
Out of some 5,500 compounds screened, about 2,000 (36%) were called active. Not shown: some 18% with an inconclusive outcome. No stated cut-off is given here; in the data, active means normalized growth mostly below about 0.91 (no sharp cut-off); inconclusive means no clear call, values can overlap the other calls; inactive means mostly above about 0.92. The list shows a part of the results.

Test: chemical genetic growth profiling, strain panel (AID 1159580);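 further: tested at 20 µM; growth read once vehicle control cultures reached saturation at 30 °C; 1 = growth at the plate median or of vehicle wells; lower values mean less growth of the strain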
Conditions: growth OD
[1] = S. cerevisiae deletion strains, locus YDL101C, strain DUN1, active compounds read low
[2] = S. cerevisiae deletion strains, locus YHR030C, strain SLT2, active compounds read low

Measured: normalized growth

O=[N+]([O-])c1ccc(OCCO)c([N+](=O)[O-])c1
inactive: S. cerevisiae deletion strains, locus YAL013W, strain DEP1, active compounds read low 1 | S. cerevisiae deletion strains, locus YBR229C, strain ROT2, active compounds read low 0.978 | S. cerevisiae deletion strains, locus YCL061C, strain MRC1, active compounds read low 1.04 | [1] 1.01 | S. cerevisiae deletion strains, locus YDR150W, strain NUM1, active compounds read low 0.981 | S. cerevisiae deletion strains, locus YEL061C, strain CIN8, active compounds read low 0.954 | S. cerevisiae deletion strains, locus YGR078C, strain PAC10, active compounds read low 1.02 | [2] 1.23 | S. cerevisiae deletion strains, locus YHR087W, strain rtc3, active compounds read low 0.991 | S. cerevisiae deletion strains, locus YJL187C, strain SWE1, active compounds read low 0.991 | S. cerevisiae deletion strains, locus YJR043C, strain POL32, active compounds read low 1.01 | S. cerevisiae deletion strains, locus YJR075W, strain HOC1, active compounds read low 1.03 | S. cerevisiae deletion strains, locus YKL190W, strain CNB1, active compounds read low 1 | S. cerevisiae deletion strains, locus YLR039C, strain RIC1, active compounds read low 1.18 | S. cerevisiae deletion strains, locus YLR058C, strain SHM2 (second series), active compounds read low 0.998 | S. cerevisiae deletion strains, locus YLR085C, strain ARP6, active compounds read low 1 | S. cerevisiae deletion strains, locus YLR262C, strain YPT6, active compounds read low 1.14 | S. cerevisiae deletion strains, locus YML094W, strain GIM5, active compounds read low 1 | S. cerevisiae deletion strains, locus YMR219W, strain ESC1, active compounds read low 0.993 | S. cerevisiae deletion strains, locus YMR263W, strain SAP30, active compounds read low 1.01 | S. cerevisiae deletion strains, locus YNL153C, strain GIM3, active compounds read low 1.01 | S. cerevisiae deletion strains, locus YNL298W, strain CLA4 (second series), active compounds read low 0.987 | S. cerevisiae deletion strains, locus YNL322C, strain KRE1, active compounds read low 0.982 | S. cerevisiae deletion strains, locus YNR030W, strain Alg12, active compounds read low 0.997 | S. cerevisiae deletion strains, locus YOL006C, strain TOP1, active compounds read low 1.01 | S. cerevisiae deletion strains, locus YPL055C, strain LGE1, active compounds read low 0.989 | S. cerevisiae deletion strains, locus YPL241C, strain CIN2, active compounds read low 0.996 | S. cerevisiae deletion strains, locus YPR135W, strain CTF4, active compounds read low 1.11 | S. cerevisiae strains, strain wild type, active compounds read low 0.986

O=C(ON=C1CCCCC1)c1ccc([N+](=O)[O-])cc1
active: [2] 0.576 | S. cerevisiae deletion strains, locus YLR113W, strain HOG1, active compounds read low 0.69 | S. cerevisiae deletion strains, locus YPL256C, strain CLN2, active compounds read low 0.829
inactive: S. cerevisiae deletion strains, locus YAR019C, strain CDC15, active compounds read low 0.949 | S. cerevisiae deletion strains, locus YBL105C, strain PKC1, active compounds read low 0.959 | S. cerevisiae deletion strains, locus YBR135W, strain CKS1, active compounds read low 0.947 | S. cerevisiae deletion strains, locus YBR136W, strain MEC1, active compounds read low 0.956 | S. cerevisiae deletion strains, locus YBR160W, strain CDC28, active compounds read low 0.959 | S. cerevisiae deletion strains, locus YDL017W, strain CDC7, active compounds read low 0.952 | S. cerevisiae deletion strains, locus YDL028C, strain MPS1, active compounds read low 0.95 | [1] 0.954 | S. cerevisiae deletion strains, locus YDL108W, strain KIN28, active compounds read low 0.948 | S. cerevisiae deletion strains, locus YDL132W, strain cdc53, active compounds read low 0.944 | S. cerevisiae deletion strains, locus YDL214C, strain PRR2, active compounds read low 0.849 | S. cerevisiae deletion strains, locus YDR052C, strain DBF4, active compounds read low 0.962 | S. cerevisiae deletion strains, locus YDR054C, strain cdc34, active compounds read low 0.948 | S. cerevisiae deletion strains, locus YDR226W, strain ADK1, active compounds read low 0.948 | S. cerevisiae deletion strains, locus YDR477W, strain SNF1, active compounds read low 0.833 | S. cerevisiae deletion strains, locus YER123W, strain YCK3, active compounds read low 0.817 | S. cerevisiae deletion strains, locus YER133W, strain GLC7, active compounds read low 0.762 | S. cerevisiae deletion strains, locus YFL009W, strain cdc4, active compounds read low 0.942 | S. cerevisiae deletion strains, locus YFL029C, strain CAK1, active compounds read low 0.938 | S. cerevisiae deletion strains, locus YFR003C, strain YPI1, active compounds read low 0.953 | S. cerevisiae deletion strains, locus YFR019W, strain FAB1, active compounds read low 0.886 | S. cerevisiae deletion strains, locus YFR028C, strain CDC14, active compounds read low 0.942 | S. cerevisiae deletion strains, locus YGR040W, strain KSS1, active compounds read low 0.828 | S. cerevisiae deletion strains, locus YGR052W, strain FMP48, active compounds read low 0.843 | S. cerevisiae deletion strains, locus YGR092W, strain DBF2, active compounds read low 0.889 | S. cerevisiae deletion strains, locus YHR079C, strain IRE1, active compounds read low 0.784 | S. cerevisiae deletion strains, locus YHR082C, strain KSP1, active compounds read low 0.901 | S. cerevisiae deletion strains, locus YHR205W, strain SCH9, active compounds read low 0.829 | S. cerevisiae deletion strains, locus YIL147C, strain SLN1, active compounds read low 0.946 | S. cerevisiae deletion strains, locus YJL095W, strain BCK1, active compounds read low 0.771 | S. cerevisiae deletion strains, locus YJL128C, strain PBS2, active compounds read low 0.981 | S. cerevisiae deletion strains, locus YJL157C, strain FAR1, active compounds read low 0.82 | S. cerevisiae deletion strains, locus YJR016C, strain ILV3, active compounds read low 0.953 | S. cerevisiae deletion strains, locus YJR066W, strain TOR1 (second series), active compounds read low 0.814 | S. cerevisiae deletion strains, locus YJR066W, strain TOR1, active compounds read low 0.838 | S. cerevisiae deletion strains, locus YKL048C, strain ELM1, active compounds read low 0.974 | S. cerevisiae deletion strains, locus YKL067W, strain YNK1, active compounds read low 0.865 | S. cerevisiae deletion strains, locus YKL101W, strain HSL1, active compounds read low 0.881 | S. cerevisiae deletion strains, locus YKL193C, strain SDS22, active compounds read low 0.934 | S. cerevisiae deletion strains, locus YKL203C, strain TOR2, active compounds read low 0.888 | S. cerevisiae deletion strains, locus YLR133W, strain CKI1, active compounds read low 0.874 | S. cerevisiae deletion strains, locus YLR403W, strain SFP1, active compounds read low 0.783 | S. cerevisiae deletion strains, locus YML070W, strain DAK1, active compounds read low 0.819 | S. cerevisiae deletion strains, locus YMR001C, strain CDC5, active compounds read low 0.947 | S. cerevisiae deletion strains, locus YMR205C, strain PFK2 (second series), active compounds read low 0.876 | S. cerevisiae deletion strains, locus YMR277W, strain FCP1, active compounds read low 0.938 | S. cerevisiae deletion strains, locus YNL006W, strain LST8, active compounds read low 0.943 | S. cerevisiae deletion strains, locus YNL020C, strain ARK1, active compounds read low 0.876 | S. cerevisiae deletion strains, locus YNL161W, strain CBK1, active compounds read low 0.941 | S. cerevisiae deletion strains, locus YNL183C, strain NPR1, active compounds read low 0.916 | S. cerevisiae deletion strains, locus YNL207W, strain RIO2, active compounds read low 0.944 | S. cerevisiae deletion strains, locus YNL222W, strain SSU72, active compounds read low 0.948 | S. cerevisiae deletion strains, locus YNL307C, strain MCK1 (second series), active compounds read low 0.851 | S. cerevisiae deletion strains, locus YOL078W, strain AVO1, active compounds read low 0.937 | S. cerevisiae deletion strains, locus YOL136C, strain PFK27, active compounds read low 0.85 | S. cerevisiae deletion strains, locus YOR061W, strain CKA2, active compounds read low 0.867 | S. cerevisiae deletion strains, locus YOR119C, strain RIO1, active compounds read low 0.877 | S. cerevisiae deletion strains, locus YOR231W, strain MKK1, active compounds read low 0.826 | S. cerevisiae deletion strains, locus YOR329C, strain SCD5, active compounds read low 0.949 | S. cerevisiae deletion strains, locus YPL031C, strain PHO85, active compounds read low 0.78 | S. cerevisiae deletion strains, locus YPL153C, strain RAD53, active compounds read low 0.794 | S. cerevisiae deletion strains, locus YPL204W, strain HRR25, active compounds read low 0.784 | S. cerevisiae deletion strains, locus YPL209C, strain IPL1, active compounds read low 0.952 | S. cerevisiae deletion strains, locus YPR025C, strain CCL1, active compounds read low 0.948 | S. cerevisiae deletion strains, locus YPR106W, strain ISR1, active compounds read low 0.969 | S. cerevisiae deletion strains, locus YPR111W, strain DBF20, active compounds read low 0.968 | S. cerevisiae deletion strains, strain NNK1, active compounds read low 0.972 | S. cerevisiae deletion strains, strain TSCII, active compounds read low 0.936
